In PubChem BioAssay AID651791 (National Center for Advancing Translational Sciences (NCATS), 2012):
Inconclusive results are not listed. Activity calls are given as the source filed them. Calls come from the whole dose curve; as a rule, active = well fitted inhibition curve with a large enough effect; inconclusive = small, poorly fitted or top-dose-only effect; inactive = no such curve, though single readings can be large or run the other way.

Experiment: InCell qHTS Assay for Inhibitors of the mTORC1 Signaling Pathway in MEF (Tsc2-/-, p53-/-) Cells: Hit Validation; note: nearly all actives have a fitted effect of over 75% in size
Settings: phospho-rpS6 immunofluorescence, 24 h; activity change, negative = inhibition: at 38.3 µM (top of the series)
Description: The mammalian target of rapamycin (mTOR) is an intracellular serine/threonine kinase Aberrant regulation of mTOR signaling plays a causative role in a number of human diseases, including cancer, benign tumors such as lymphangioleiomyomatosis (LAM) and Tuberous Sclerosis Complex (TSC), and metabolic diseases such as diabetes and obesity. This project aims to identify inhibitors of ribosomal protein S6 (rpS6) phosphorylation. The phosphorylation of rpS6 is a key event downstream of mTOR activation. The assay uses a phospho-specific antibody of phospho-rpS6 to detect inhibitors of mTOR activation. Mutations in the Tsc1 and Tsc2 genes are the underlying genetic lesions responsible for TSC, causing constitutive activation of the mTORC1 pathway and leading to profound effects on cell metabolism. Aberrant metabolism in cancer has recently received significant attention as a target to develop therapeutic agents in the treatment of cancer.1 As Tsc2-/- cells have lost the ability to respond to energy and growth factor deprivation, these cells are unable to properly down regulate cellular biosynthetic processes in response to metabolic stress, and are thus extremely sensitive to glucose deprivation-induced death.2 A central goal of this project is to explore the unique cell survival and metabolic properties of cells with Tsc1 or Tsc2 by screening for compounds that selectively target the Tsc2-/- MEFs by screening both Tsc2-/- and WT MEF cell lines. We hope to better understand these aspects of TSC physiology in order to exploit them for therapeutic benefit. NIH Molecular Libraries Probe Production Centers Network [MLPCN] NIH Chemical Genomics Center [NCGC] MLPCN Grant: NS059428 Assay Submitter (PI): Blenis, John; Harvard University
For quantitative high throughput analysis of mTORC1 signaling, we developed a cell-based assay for immuno-fluorescence based detection of rpS6 phosphorylation on the Acumen Explorer that will be used a platform for the primary small molecule screen. Mouse embryonic fibroblasts (MEFs) are cultured in 1536-well plates using DMEM + 10% FBS. Twenty-four hrs after plating, test compounds (solubilized in DMSO) are delivered and incubated with the cells for 24 hrs at 37 degree Celsius. Following the incubation, media with compound is aspirated and the cells are fixed in 4% paraformaldehyde (PFA) containing PBS + 0.2% TX-100. Next, PFA is aspirated, cells are washed two times with PBS plus 0.2% TX-100 and the cells are blocked for 1 hr at room temperature (blocking buffer: LiCOR Blocking Buffer plus 0.2% TX-100). This is followed by aspiration and staining with Alexa-488 conjugated-phospho-rpS6 Ser235/236 antibody for 2 hours at room temperature (Cell Signaling Technology # 4803, 1:50 dilution in blocking buffer). Cells are washed two times with PBS plus 0.2% TX-100, and stained with 10 uM propidium iodide (PI) for 20-25 minutes for cell number measurement (1:500 dilution of Hoescht staining is also added for IN Cell imaging). The plates are scanned on the Acumen Explorer laser scanning instrument (TTP Labtech) using the 488nm laser for simultaneous excitation of the Alexa-488 and PI. The fluorescence emission from the Alexa-488 conjugated rpS6 phospho-235/236 antibody staining is selected using a […] band pass filter. Fluorescence emission from the PI stain is selected using a 575-640 nm band pass filter. The normalized phospho-S6 staining is calculated as the ratio of the integrated Alexa 488 intensity divided by the integrated PI intensity for the single concentration rapamycin control (7.5 nM) and DMSO columns. […] Inhibition of the pathway is defined based on the normalized phospho-S6 intensity in rapamycin treated cells. […]
Potency is the fitted concentration of half-maximal effect.

| Compound | activity change, negative = inhibition | Potency |
| --- | --- | --- |
| CCC1=Nc2cc(C(=O)NC3CCC(C)CC3)ccc2Sc2ccc(C)cc21 (stereo not given) | -100% |  |
| COc1ccc(S(=O)(=O)N(CCc2ccccc2)CC(=O)Nc2cccc(OC)c2)cc1 | -100% |  |
| Cc1nc2nncn2c(NCc2ccc(F)cc2)c1C | -100% |  |
| CCCS(=O)(=O)c1ncc(Cl)c(C(=O)N2CCN(c3ccc(OC)cc3)CC2)n1 |  | 1850 nM (active) |
| CCOC(=O)Cc1ccc(NC(=O)n2ncc3cc(Cl)ccc32)cc1 | -100% |  |
| Cc1cc(C)cc(OCC(=O)Nc2cccc(-c3nc4ccccc4[nH]3)c2)c1 | -100% |  |
| O=C(NCc1ccccc1Cl)C(=O)NCC(c1cccs1)S(=O)(=O)c1cccs1 (stereo not given) | -100% |  |
| Cc1cccc(N(C)S(=O)(=O)c2ccc(-c3cc(C)no3)s2)c1 | -9.17% |  |
| Cc1ccc(-c2nn(C)c(=O)c3ccccc23)cc1S(=O)(=O)NCCCN(C)C | -100% |  |
| COC(=O)c1ccccc1NC(=O)c1nc(S(=O)(=O)Cc2cccc(C)c2)ncc1Cl |  | 3690 nM (active) |
| COc1ccc(NS(=O)(=O)c2ccc(-n3cccn3)cc2)cc1OC | -100% |  |
| Cc1cccc(C(=O)Nc2c3c(nn2-c2ccc(Cl)cc2)CS(=O)(=O)C3)c1 | -100% |  |
| Cc1oc2c(cc(NS(=O)(=O)c3ccc(C(C)C)cc3)c3ccccc32)c1C(=O)OCc1ccccc1 | -1.72% |  |
| CCN(CCCNC(=O)c1cc2c(=O)[nH]c3ccccc3c2s1)c1ccccc1 | -100% |  |
| CCC1CN(C(=O)NCc2ccc(F)cc2)c2cc(C)ccc2O1 (stereo not given) | -100% |  |
| CCOC(=O)c1c(NC(=O)c2ccc(S(=O)(=O)N(C)C)cc2)sc2c1CCN(C)C2 | -26.7% |  |
| CCOC(=O)N1CCN(Cc2nc3cc(NC(=O)c4ccc(F)cc4)ccc3n2C(C)C)CC1 | -100% |  |
| Cc1oc2ccc(O)c(CN3CCCC(C)C3)c2c1C(=O)Nc1ccccc1 (stereo not given) | -29.6% |  |
| CCOc1ccc(CC(=O)NC2CC(=O)N(c3ccc4c(c3)OCCO4)C2)cc1 (stereo not given) | -100% |  |
| COc1ccc(/C=C/C(=O)Nc2ccc3nc(N4CCC(C)CC4)cc(C)c3c2)cc1OC | -100% |  |

| Compound | activity change, negative = inhibition | Potency |
| --- | --- | --- |
| CCc1ccc(NC(=O)Cn2nc(C(F)(F)F)c3c2CCCC3)cc1 | -100% |  |
| COc1cc(OC)c(NS(=O)(=O)c2ccc3c(c2)CCCN3C(C)=O)cc1Cl | -100% |  |
| CCOC(=O)N1CCN(Cc2nc3cc(NC(=O)CC)ccc3n2C(C)C)CC1 | -100% |  |
| CCOC(=O)c1cnc2c(ccc3ccccc32)c1Nc1ccc(OC)cc1OC | -100% |  |
| COc1cc(Nc2nc(SCC(=O)c3ccc(Cl)c(Cl)c3)nc3ccccc23)cc(OC)c1 | -16.4% |  |
| CCCCC1CCC(C(=O)N2CC(=O)Nc3ccc(Cl)cc3C2c2ccc(F)cc2)CC1 (stereo not given) | -100% |  |
| N#C/C(=C\c1ccc(-c2ccc(F)cc2F)o1)c1nc2ccccc2[nH]1 | -27.3% |  |
| COc1ccccc1C1C=C(c2ccc(Cl)cc2)Nc2nc(-c3ccc(Cl)cc3)nn21 (stereo not given) | -100% |  |
| O=C(Cn1c(=O)n(Cc2ccc3c(c2)OCO3)c(=O)c2ccc(C(=O)NC3CCCCC3)cc21)Nc1ccccc1F |  | 5210 nM (active) |
| Cc1cccc(-n2cnc3cc(C(=O)NC4CCCCCC4)ccc32)c1 | -100% |  |
| CC1C(=O)Nc2ccc(S(=O)(=O)Nc3ccccc3Br)cc2NC1=O (stereo not given) | -100% |  |
| CC1=Nc2cc(C(=O)NC3CCCCC3)ccc2Sc2ccc(Cl)cc21 | -100% |  |
| CN(Cc1ccccc1)C(=O)CSc1c2c(nc3ccc(Cl)cc13)CCCC2 | -100% |  |
| COc1ccccc1N1CCN(C(=O)c2cnc(N3CCCCC3)c3ccccc23)CC1 | -100% |  |
| CCc1cccc(NC(=O)c2oc3ccc4c(c3c2C)C(=O)CC(C)(C)O4)c1 | -100% |  |
| CCOC(=O)c1ccc(NC(=O)c2nc(S(=O)(=O)Cc3ccccc3)ncc2Cl)cc1 |  | 4140 nM (active) |
| CCS(=O)(=O)c1oc(-c2ccc(F)cc2)nc1S(=O)(=O)c1ccccc1 |  | 736 nM (active) |
| Cc1ccc(O)c(C(CC(=O)NCC2(c3ccccc3)CCCC2)c2ccccc2)c1 (stereo not given) | -100% |  |
| CCNc1nc2c(c(=O)[nH]c(=O)n2C)n1CC(O)COc1ccc(Cl)cc1Cl (stereo not given) | -100% |  |
| CCC(C)S(=O)(=O)c1oc(-c2ccc(F)cc2)nc1S(=O)(=O)c1ccc(F)cc1 (stereo not given) |  | 1470 nM (active) |
